Pf growth 48h – P. falciparum growth inhibition at 48 hours (one generation). P. falciparum luciferase growth in erythrocytes, 48 h. Potency, µM (top dose mostly 28.7 µM), for the others: at the top dose activity change, negative = inhibition, most hits filed as inhibitors. 310,000 compounds, 5.9% hits; also: potency is read from the fitted curve at half-maximal effect
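Parasite viability was followed by luminescence of a genomically integrated firefly luciferase. Cultures held 0.1% parasitemia at 2% hematocrit (final), incubated under 5% CO2 at 37 C.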
Giardia FBPA inh – blocks Giardia fructose-bisphosphate aldolase activity; A8B2U2; purified Giardia FBPA; Potency, µM (top dose mostly 59.6 µM), without a hit: top-dose activity, negative = inhibition, hits mostly inhibitors; 290,000 compounds, 0.71% hits; AID 2451; also: potency is read from the fitted curve at half-maximal effect; nearly all actives have a fitted effect of over 55% in size
Target sequence (A8B2U2 whole entry, looked up): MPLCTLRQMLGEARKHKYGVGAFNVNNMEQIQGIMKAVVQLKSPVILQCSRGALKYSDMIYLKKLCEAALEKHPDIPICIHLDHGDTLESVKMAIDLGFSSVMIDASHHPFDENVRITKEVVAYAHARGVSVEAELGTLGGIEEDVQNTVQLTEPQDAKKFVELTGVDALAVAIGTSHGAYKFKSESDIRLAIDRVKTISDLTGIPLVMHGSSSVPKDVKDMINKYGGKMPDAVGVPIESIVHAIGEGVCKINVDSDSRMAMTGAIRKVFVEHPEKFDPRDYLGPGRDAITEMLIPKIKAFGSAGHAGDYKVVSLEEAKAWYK
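40 nM FBPA preincubated 10 min at RT with compound (up to 57.5 uM final), then substrate plus GAPDH/TPI/NAD/arsenate coupling and diaphorase/resazurin added. Fluorescence read after 20 min at RT, 525/598 nm.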
Sm TGR block – blocks Schistosoma mansoni thioredoxin glutathione reductase; Q962Y6; purified TGR, DTNB reduction, TNB absorbance 405 nm; Potency, µM (highest dose often 114 µM), for the others: top-dose activity change, negative = inhibition, actives largely listed as inhibitors; 360,000 compounds, 3% hits; AID 485364; also: potency is read from the fitted curve at half-maximal effect; nearly all actives have a fitted effect of over 60% in size
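TGR 20 nM + NADPH 100 uM (dispensed conc.), cpd preinc 15 min RT; start with NADPH (500 uM addition) then DTNB (15 mM addition). Kinetic TNB absorbance, 405 nm filter. Four-parameter Hill fit across titration.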
HCMV antiviral – blocks human cytomegalovirus replication. HFF cells, HCMV-luciferase reporter, 72 h; active compounds read low. activity change, negative = inhibition, % at 57.5 µM. 410,000 compounds, 4.5% hits. AID 1259415; in the data active = activity change below about -60%; inconclusive = no clear call, values can overlap the other calls; inactive = above about -39%
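HFF cells seeded 16 h at 37C, treated with compounds, infected with luciferase-reporter HCMV at MOI 1 PFU/cell; luciferase read at 72 h post infection, normalized to buffer-only and Salinomycin controls.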
Pf growth 96h – P. falciparum growth inhibition at 96 hours; Potency, µM (doses to about 28.7 µM), for inactives: at the highest dose activity change, negative = inhibition, hits mostly inhibitors; P. falciparum luciferase reporter growth, 96 h; 320,000 compounds, 6.9% hits; also: potency is read from the fitted curve at half-maximal effect
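Cell-based qHTS: luciferase-tagged P. falciparum in erythrocytes (2% hematocrit, 0.05% parasitemia final) incubated with compounds for 96 hours, 37 C, 5% CO2; luciferase detection reagent then added and luminescence measured.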
Active calls of the source: *; [ ] = dose if it differs, or a comment. Compounds with a hit are over-represented: about 14% of the library has one in this group of screens. Unless noted, calls follow the shape of the dose curve; as a rule, active = well fitted curve in the direction sought with a large enough effect; inconclusive = small, poorly fitted or top-dose-only effect, or another doubt; inactive = no such curve, though single readings can be large; an effect the other way counts as inactive or inconclusive. % is scaled to controls: 0 for no effect and ±100 for the full control effect.

What do the screens show for `C=CCC(C)(O)c1ccccc1` (centres undefined)?
Giardia FBPA inh: 0%

What do the screens show for `CC(=O)c1ccc(NC(=O)C(C)Sc2n[nH]c(-c3cccnc3)n2)cc1` (centres undefined)?
Pf growth 48h: -35%; Giardia FBPA inh: inconclusive; Sm TGR block: 1%; HCMV antiviral: 1; Pf growth 96h: inconclusive

How did O=C(CSCc1ccccc1Cl)N/N=C/c1ccco1 do in these assays?
Pf growth 48h: 16%; Giardia FBPA inh: -18%; HCMV antiviral: -30; Pf growth 96h: 13µM*

Results for O=C(NCC(c1ccc2c(c1)OCO2)N1CCN(c2ccccc2)CC1)c1ccc(F)c(F)c1 (centres undefined) ?
Sm TGR block: 2%; HCMV antiviral: -13

Results for COc1ccc(/C=C/C(=O)Nc2ccc(NC(C)=O)cc2)cc1S(=O)(=O)N1CCOCC1 ?
Pf growth 48h: inconclusive; Giardia FBPA inh: 2%; Sm TGR block: 9%; HCMV antiviral: -17; Pf growth 96h: inconclusive

What do the screens show for `C[C@H](NC(=O)c1[nH]cnc1C(=O)Nc1ccc(Cl)cc1)c1ccccc1`?
Pf growth 48h: inconclusive; Sm TGR block: -18%; HCMV antiviral: -28; Pf growth 96h: inconclusive

What do the screens show for `Cc1ccc2cc(C=C(C#N)C#N)c(N3CCCCC3)nc2c1`?
Pf growth 48h: 0%; Giardia FBPA inh: -16%; Sm TGR block: 3.2µM*; HCMV antiviral: 52; Pf growth 96h: 0%

Results for Cc1ccc(C(=O)Nc2ccc(Br)cc2)cc1S(=O)(=O)N1CCOCC1 ?
Sm TGR block: -1%; HCMV antiviral: inconclusive

How did CCCNC(=O)CNC(=O)c1ccc(C#N)cc1 do in these assays?
HCMV antiviral: 30

How did COc1ccc(-c2nsc3c(N4CCCCC4)ncnc23)cc1 do in these assays?
Pf growth 48h: 185%; Giardia FBPA inh: -1%; Sm TGR block: 0%; HCMV antiviral: -83*; Pf growth 96h: inconclusive

Results for Cc1[nH]n(-c2ccccc2)c(=S)c1C=Nc1cccc([N+](=O)[O-])c1 ?
Pf growth 48h: 15%; Giardia FBPA inh: inconclusive; Sm TGR block: 79µM*; HCMV antiviral: -12; Pf growth 96h: 9%

What do the screens show for `CC(c1ccccc1)C1CC(=O)N(CC(=O)O)C1=O` (centres undefined)?
Pf growth 48h: 14%; Giardia FBPA inh: 8%; Sm TGR block: 4%; HCMV antiviral: 38; Pf growth 96h: 37%

How did COc1ccc(S(=O)(=O)N2CCOCC2)cc1NC(=O)CN1CCN(C)CC1 do in these assays?
Pf growth 48h: -25%; Sm TGR block: -6%; HCMV antiviral: -18; Pf growth 96h: 11%

Results for COc1ccc(NC(=O)N(C)[C@H]2C[C@H]3c4[nH]c5ccc(-c6ccc7c(c6)OCO7)cc5c4CCN3C[C@H]2[C@H](C)O)cc1 ?
HCMV antiviral: -1

How did C=C(C)COc1ccc(-c2[nH]ncc2Oc2cccc(OC)c2)c(O)c1 do in these assays?
Pf growth 48h: 9.3µM*; Giardia FBPA inh: -9%; Sm TGR block: -5%; HCMV antiviral: inconclusive; Pf growth 96h: 8.3µM*

What do the screens show for `CN1CCN(Cc2nc3ccccc3c(=O)n2Cc2nc(-c3cccc([N+](=O)[O-])c3)cs2)CC1`?
Pf growth 48h: inconclusive; Giardia FBPA inh: inconclusive; Sm TGR block: -15%; HCMV antiviral: -14; Pf growth 96h: 2.3µM*

Results for Cc1ccc(C(=O)NNC(=O)c2cc3ccccc3cc2O)cc1 ?
Pf growth 48h: 90%; Giardia FBPA inh: -25%; Sm TGR block: -10%; HCMV antiviral: 16; Pf growth 96h: 160%

Results for Cc1ccccc1CSc1nn2c(=O)c(C)nnc2s1 ?
Pf growth 48h: 5.2µM*; Giardia FBPA inh: 8%; Sm TGR block: -4%; HCMV antiviral: 15; Pf growth 96h: inconclusive

Results for Cc1ccc(Cn2nnc(C(=O)Nc3cc(C)ccc3C)c2N)cc1 ?
Pf growth 48h: inconclusive; Giardia FBPA inh: -1%; Sm TGR block: -25%; HCMV antiviral: -11; Pf growth 96h: 26%

Results for CCOC(=O)N(C)[C@H]1C[C@H]2c3cc(-c4ccccc4C)ccc3CCN2C[C@H]1[C@H](C)O ?
HCMV antiviral: -89*

Results for COC(=O)C1=C(O)/C(=C\c2ccc(CNS(=O)(=O)c3ccc(Cl)cc3)o2)N=C1C ?
Pf growth 48h: 5%; Giardia FBPA inh: inconclusive; Sm TGR block: 28µM*; HCMV antiviral: -9; Pf growth 96h: -30%

Results for CC(C)(C)OC(=O)NCCCC1=CC2=CC(=O)C(C)(OC(=O)c3cnc4ccccc4n3)C(=O)C2=CO1 (centres undefined) ?
Giardia FBPA inh: -19%

What do the screens show for `COc1cc(OC)cc(C(=O)N[C@H](C(=O)OCC(=O)Nc2cccnc2Cl)C(C)C)c1`?
Pf growth 48h: 6%; Sm TGR block: -2%; HCMV antiviral: 0; Pf growth 96h: 22%

Results for O=C(/C=C/c1ccco1)Nc1ccc2c(c1)OCCO2 ?
Pf growth 48h: inactive; Giardia FBPA inh: -22%; Sm TGR block: 20µM*; HCMV antiviral: -17; Pf growth 96h: 187%

What do the screens show for `Cc1ccc(CNC(=O)c2ccc(CS(=O)(=O)c3ccccc3)o2)cc1`?
Pf growth 48h: 8%; Sm TGR block: -14%; HCMV antiviral: -61*; Pf growth 96h: 4.7µM*

What do the screens show for `CSc1nc(-c2ccccc2)[nH]c(=S)c1C(C)=O`?
Giardia FBPA inh: inconclusive; Sm TGR block: 0%; HCMV antiviral: -3; Pf growth 96h: 9.3µM*

How did O=C(Nc1nc2ccccc2s1)c1cc(-c2ccco2)nc2ccccc12 do in these assays?
Pf growth 48h: 35%; Giardia FBPA inh: 2%; Sm TGR block: -33%; HCMV antiviral: inconclusive; Pf growth 96h: 41%

What do the screens show for `CC(=C1N=C(c2ccccc2)OC1=O)c1cccs1`?
HCMV antiviral: -36

What do the screens show for `Cc1nc2ccccc2n1C1CCN(Cc2nnnn2CCc2ccccc2)CC1`?
Pf growth 48h: 13µM*; Giardia FBPA inh: -6%; Sm TGR block: 4%; HCMV antiviral: -1

Screening data as filed in PubChem BioAssay.
